High-throughput results deposited in PubChem BioAssay by National Center for Advancing Translational Sciences (NCATS).
Integrin act MD: integrin-mediated muscular dystrophy alleviation activation; AID 624291; alpha7betagal myoblasts, beta-gal FDG fluorescence, 48 h; 350,000 compounds, 0.064% hits; Potency, µM (top dose mostly 38.3 µM), for inactives: at the highest dose activation, hits mostly activators;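 also: 100% = response of the positive control SU9516; nearly all actives have a fitted effect of over 60% in size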
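Alpha7betagal+/- myoblasts (passage 13) were plated 16-24 hr, then exposed to compounds (1:260 dilution of DMSO stock) for 48 hours at 37C. After MPER lysis, β-galactosidase reporter activity was read as FDG fluorescence (ex 480/em 540) after 30 minutes.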
Chronic BCR inh: blocks chronic active B-cell receptor signaling | ABC-DLBCL IkBa-CBG/CBR reporter, luminescence ratio, 4 h | Potency, µM (top dose mostly 46.1 µM), inactives show at the highest dose activity change, negative = inhibition, most hits filed as inhibitors | 340,000 compounds, 0.05% hits; active = well fitted inhibition curve with a large enough effect in the signal ratio, with a control signal flat, not every such curve was filed as active; inconclusive = small, poorly fitted or top-dose-only effect, or effect the other way, or a change in a side signal; the % refers to the signal ratio;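 also: plate controls were basal doxycycline-induced cells for no effect and cells given 10 µM MG132 for full effect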
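TMD8 ABC-DLBCL cells carrying doxycycline-inducible green luciferase fused to IkappaBalpha plus unfused red luciferase were exposed to compounds (up to 46 uM) for 4 hrs at 37C. Activity came from the overlap-corrected green/red luminescence ratio.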
Mito fusion yeast: inhibitors of mitochondrial division or activators of mitochondrial fusion | S. cerevisiae fusion-defective mutant growth rescue, CellTiterGlo 48 h | Potency, µM (highest dose often 46.1 µM), inactives show at the highest dose growth rescue (activation), hits mostly activators | 320,000 compounds, 0.23% hits | AID 485298; also: % of control where 0% means no effect; nearly all actives have a fitted effect of over 45% in size
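Read-out: ATP-based luminescence (CellTiterGlo, 10 min ambient) reporting growth of fusion-defective ts yeast after 48 hours at 37C on glycerol/ethanol YPEG medium in the presence of compound.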
uPA surface inh: blocks generation of uPA at the cell surface. cell surface uPA generation assay, qHTS. Potency, µM (doses to about 38.3 µM), for inactives: at the highest dose activity change, negative = inhibition, most hits filed as inhibitors. 330,000 compounds, 0.31% hits. AID 540303; active = well fitted inhibition curve with a large enough effect; inconclusive = small, poorly fitted or top-dose-only effect; inactive = no such curve, though single readings can be large or run the other way; tested in mouse RAW 264.7 cells; also: % is scaled to controls: 0 for no effect and ±100 for the full control effect; nearly all actives have a fitted effect of over 55% in size
Gal4-VP16 FLuc: inhibits Gal4-VP16 luciferase reporter, ROR gamma counter-screen. Drosophila S2 Gal4-VP16 UAS-luciferase, luminescence, 20 h. Potency, µM (doses to about 53.6 µM), for the others: at the highest dose activity, negative = inhibition, actives largely listed as inhibitors. 310,000 compounds, 3.5% hits. AID 2546;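 also: Gal4-VP16 expression switched on by copper sulfate through the metallothionein promoter; % is scaled to controls: 0 for no effect and ±100 for the full control effect; nearly all actives have a fitted effect of over 50% in size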
RORgamma inh: ROR gamma (mouse) transcription inhibition; Potency, µM (doses to about 53.6 µM), for the others: top-dose activity change, negative = inhibition, usual class: inhibitors; 310,000 compounds, 5.4% hits; Drosophila S2 Gal4-RORgamma UAS-luciferase reporter, 20 h; P51450; also: % is scaled to controls: 0 for no effect and ±100 for the full control effect; nearly all actives have a fitted effect of over 60% in size
Target sequence (P51450 whole entry, looked up, the tested form may be a part): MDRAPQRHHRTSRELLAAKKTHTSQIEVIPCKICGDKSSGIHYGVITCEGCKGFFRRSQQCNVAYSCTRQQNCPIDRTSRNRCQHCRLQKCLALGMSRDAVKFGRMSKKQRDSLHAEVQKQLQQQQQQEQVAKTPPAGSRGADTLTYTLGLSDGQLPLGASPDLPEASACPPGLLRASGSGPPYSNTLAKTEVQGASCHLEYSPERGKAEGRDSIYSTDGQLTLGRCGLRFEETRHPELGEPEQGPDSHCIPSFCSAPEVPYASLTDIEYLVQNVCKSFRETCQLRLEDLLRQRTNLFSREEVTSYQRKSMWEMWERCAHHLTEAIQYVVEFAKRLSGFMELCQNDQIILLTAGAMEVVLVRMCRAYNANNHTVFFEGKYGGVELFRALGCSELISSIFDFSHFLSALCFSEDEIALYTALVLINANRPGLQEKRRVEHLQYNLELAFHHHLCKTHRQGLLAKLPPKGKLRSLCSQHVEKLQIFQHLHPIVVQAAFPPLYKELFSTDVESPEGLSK
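Compounds are pin-transferred onto Drosophila Schneider cells expressing a copper-inducible Gal4–ROR gamma transactivation domain fusion. After 1 hr, copper sulfate is added to 700 uM final; luciferase is read 20 hr later.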
* hit, by the source's call; ? = inconclusive; / = no result given; [ ] = remark or other dose. In the library only some 5.5% were active in any assay of this set; here they are far more common. Unless noted, calls follow the shape of the dose curve; as a rule, active = well fitted curve in the direction sought with a large enough effect; inconclusive = small, poorly fitted or top-dose-only effect, or another doubt; inactive = no such curve, though single readings can be large; an effect the other way counts as inactive or inconclusive. Potency is read from the fitted curve at half-maximal effect.

SMILES	Integrin act MD	Chronic BCR inh	Mito fusion yeast	uPA surface inh	Gal4-VP16 FLuc	RORgamma inh
O=C(NNC1=Nc2ccccc2SC1)c1ccccc1F	0%	?	6%	1%	0.71µM*	0.89µM*
CC/C(=N\NC(=O)c1cc(C)nc2ccccc12)c1ccc(C)s1	-7%	?	-2%	-15%	-2%	-32%
COc1ccc(-c2cc(C(F)(F)F)nc(N)n2)cc1	-16%	?	2%	-16%	9%	-2%
COc1ccc(/C=N/NC(=O)c2ccc3c(c2)OCCO3)cc1[N+](=O)[O-]	3%	?	-2%	-6%	-1%	20%
CC(/C=C/C(=O)NO)=C\[C@@H](C)C(=O)c1ccc(N(C)C)cc1	/	/	/	/	-16%	-12%
CCC(C)(C)NC(=O)CCCSc1nc2ccccc2s1	-4%	12%	21%	-3%	-51%	-40%
CC1CCN(CCn2c(=S)[nH]c3cc4c(cc3c2=O)OCO4)CC1	-1%	8%	-3%	5%	6%	-20%
O=C(c1ccccc1[N+](=O)[O-])N1N=C(c2ccccc2)CC1(O)C(F)(F)F (stereo not given)	0%	?	-7%	-13%	-22%	?
CCOCCCNC(=O)c1cn(CC)c2ccc(S(=O)(=O)N3CCCC3)cc2c1=O	-16%	0%	-3%	2%	-1%	3%
CCCC(c1nnnn1C(C)(C)C)N1CCN(c2ccccc2)CC1 (stereo not given)	-4%	-1%	10µM*	0%	-9%	20%
CC(C)(C)OC(=O)NS(=O)(=O)NCc1ccco1	/	/	/	/	5%	-28%
C=CCN=Cc1c(C)[nH]n(-c2ccccc2)c1=O	-11%	17%	-1%	6%	-7%	26%
CCN(CC)C(=S)SCC(=O)c1ccccc1	17%	-9%	-4%	-4%	-7%	6%
Cc1cc(SCC(=O)c2ccccc2)n2nc(C)nc2n1	-15%	?	6%	?	7.1µM*	14µM*
CCSc1nnc(NC(=O)CSc2c(Cl)cccc2Cl)s1	6%	-1%	4%	3%	-24%	11µM*
Cc1[nH]n(-c2nc(-c3ccccc3F)cc(=O)[nH]2)c(=O)c1CCO	9%	7%	-2%	1%	-2%	10µM*
CCOC(=O)COc1cccc2c(=O)n(CC(N)=O)ccc12	14%	1%	3%	0%	-7%	5%
Cc1ccc2nc(NC(=O)c3ccco3)sc2c1	1%	?	5%	-21%	7.1µM*	8.9µM*
CCc1ccc(NC(=O)CCCN2C(=S)NC(C)(C)CC2C)cc1 (stereo not given)	0%	-10%	2%	7%	?	4.5µM*
O=C(Nc1ccccc1)N1CCC(=S)Nc2ccccc21	27%	-1%	-2%	-7%	-4%	-35%
COc1cccc(/C=N/Nc2cc(N3CCOCC3)ncn2)c1O	-26%	?	0%	-13%	11µM*	11µM*
COc1ccc(C2c3c(ncn(CCN4CCOCC4)c3=N)Oc3ccc4ccccc4c32)cc1OC (stereo not given)	-67%	?	0%	/	13µM*	-108%
COc1ccc(Nc2nc(N)nc(CN3CCc4ccccc4C3)n2)cc1	-20%	?	3%	-24%	2%	-2%
CCN(CC)S(=O)(=O)c1ccc(C(=O)Nc2nnc(C(C)C)s2)cc1	4%	11%	-2%	6%	-13%	-4%
COc1ccc(OC)c(C2C(C(=O)c3ccccc3)=C(C)Nc3nc4ccccc4n32)c1 (stereo not given)	14%	7%	-3%	14%	-11%	7.1µM*
SMILES	Integrin act MD	Chronic BCR inh	Mito fusion yeast	uPA surface inh	Gal4-VP16 FLuc	RORgamma inh
COc1ccccc1C(=O)NC(=Nc1nc2ccccc2o1)NC(=O)c1ccccc1OC	-1%	?	-28%	4%	?	0.79µM*
O=c1ccc2ccc(OS(=O)(=O)O)cc2o1	/	/	/	/	7%	-4%
Cc1cccc(NC(=S)NNC(=O)c2csc3c2CCCC3)c1	-7%	-3%	-12%	-20%	-10%	?
S=C(Nc1ccccc1)c1ccccn1	-59%	?	-13%	-4%	2µM*	0.63µM*
Cc1ccccc1OCC(=O)N/N=C/c1cn(Cc2ccccc2)c2ccccc12	-11%	-13%	-20%	2%	?	18µM*
S=C(NCCc1ccccc1)NCCc1ccccc1	5%	?	18%	-2%	10µM*	7.1µM*
COC(=O)CSc1nnc(-c2ccco2)o1	6%	10%	-10%	-1%	4%	-5%
CCOCCCNc1ccc(N2C(=O)CCCC2=O)cc1[N+](=O)[O-]	34%	0%	2%	2%	-11%	18%
Cc1ccc(-n2ncc3c(NNC(=O)c4cccs4)ncnc32)cc1	-15%	18%	5%	7%	10µM*	1.3µM*
S=c1[nH]nc(COc2ccccc2)n1/N=C/c1ccc(Cl)cc1Cl	?	11%	-6%	4%	-21%	7.1µM*
Cc1ccc([N+](=O)[O-])cc1NC(=O)Nc1onc(C)c1C	30%	-5%	-1%	3%	-10%	0%
COc1cc(C(=S)N2CCOCC2)ccc1OC(=O)c1ccc([N+](=O)[O-])cc1[N+](=O)[O-]	-16%	-13%	-10%	?	13µM*	?
CC1=NN(c2cccc(C(=O)O)c2)C(=O)/C1=C\C=C\c1ccco1	-30%	?	-6%	-4%	?	3.5µM*
c1ccc2c(c1)CC1(CCCC1)n1nnnc1-2	-10%	?	1%	/	5%	0.71µM*
O=C(NNC(=S)NCc1ccccc1)c1ccc(Br)cc1	-34%	1%	3%	2%	-2%	7.9µM*
CCCc1cc(N2CCCC2)n2nc(C)c(-c3ccccc3)c2n1	-52%	?	24%	1%	3%[0.365 µM]	?
CC1(C)OC2CC3C4CCC5=CC(=O)C=C[C@@]5(C)[C@]4(F)C(O)C[C@@]3(C)[C@]2(C(=O)CO)O1 (stereo not given in full)	/	/	/	/	7%	19%
Cc1ccc(NC(=S)/N=C(\N)Nc2nc(C)c3ccccc3n2)cc1C	-17%	?	26%	-4%	1µM*	1µM*
COc1cccc(/C=N/n2c(N)nc3ccccc32)c1OC	-2%	22%	-7%	2%	?	?
Cc1cc2cc(CNC(=S)NC3CCCCC3)ccc2n1C	-61%	-12%	-3%	14%	?	14µM*
